TbPYK inhibitor: blocks Trypanosoma brucei pyruvate kinase; Q57TT1; TbPYK enzyme, Kinase-Glo Plus ATP luminescence, 45 min; Potency, µM (top dose mostly 76.8 µM), inactives show at the highest dose activity, negative = inhibition, hits mostly inhibitors; 0.12% of 410,000 active; note: potency is the fitted concentration of half-maximal effect; nearly all actives have a fitted effect of over 50% in size
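Luminescent Kinase-Glo Plus end-point after 45 min room-temperature reaction of T. brucei pyruvate kinase started with 130 uM ADP (final). Buffer TEA 50 mM pH 7.2 with KCl, MgCl2, BSA, Tween-20; titration-based qHTS with fitted concentration-effect curves.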
Giardia FBPA inh-1: inhibitors of Giardia lamblia fructose-1,6-bisphosphate aldolase. AID 2451. A8B2U2. 0.71% of 290,000 active. purified Giardia FBPA. Potency, µM (titrated, usually from 59.6 µM), without a hit: top-dose activity, negative = inhibition, usual class: inhibitors; note: potency is the fitted concentration of half-maximal effect; nearly all actives have a fitted effect of over 55% in size
Target sequence (A8B2U2 whole entry, looked up): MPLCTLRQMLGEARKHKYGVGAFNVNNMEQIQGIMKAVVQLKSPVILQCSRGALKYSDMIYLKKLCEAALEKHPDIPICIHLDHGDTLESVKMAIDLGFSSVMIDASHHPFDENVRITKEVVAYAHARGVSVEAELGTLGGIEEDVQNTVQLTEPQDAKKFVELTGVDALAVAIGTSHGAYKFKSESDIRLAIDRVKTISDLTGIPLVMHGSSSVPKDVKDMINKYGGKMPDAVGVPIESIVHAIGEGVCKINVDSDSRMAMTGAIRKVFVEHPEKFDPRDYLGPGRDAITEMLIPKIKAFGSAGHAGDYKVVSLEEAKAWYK
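Giardia FBPA (40 nM reagent) was preincubated 10 min at RT with compound (up to 57.5 uM final), then substrate plus GAPDH/TPI/NAD/arsenate coupling system with diaphorase/resazurin was added; resorufin fluorescence (525/598 nm) was read after 20 min.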
RE007 growth inh: less growth of the S. pombe RE007 Vpr strain | S. pombe RE007 Vpr strain, BacTiter-Glo ATP luminescence, 24 h | Potency, µM (series often up to 92.2 µM), for inactives: at the top dose activity change, negative = less growth, most hits filed as inhibitors | 0.21% of 360,000 active | AID 651644; active = well fitted falling curve with a large enough effect; inconclusive = small, poorly fitted or top-dose-only effect; inactive = no such curve, though single readings can be large or run the other way; note: potency is the fitted concentration of half-maximal effect; nearly all actives have a fitted effect of over 50% in size
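Fission yeast RE007 carrying one integrated HIV-1 vpr copy, seeded at OD 0.01 in PMG+AL medium with 23 nL pinned compound. Grown 24 h at 30 degrees; viability read by BacTiter-Glo luminescence after 5 min.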
FMDV antiviral: blocks foot and mouth disease virus | FMDV antiviral cell-based qHTS | 1.2% of 410,000 active | Potency, µM (titrated, usually from 57.9 µM), for inactives: at the top dose activity change, negative = inhibition, hits mostly inhibitors; calls by dose curve; tested in HEK293T cells; note: read-out not given here; potency is the fitted concentration of half-maximal effect; nearly all actives have a fitted effect of over 45% in size
Sm TGR inh: blocks Schistosoma mansoni thioredoxin glutathione reductase | purified TGR, DTNB reduction, TNB absorbance 405 nm | Potency, µM (series often up to 114 µM), for the others: top-dose activity change, negative = inhibition, most hits filed as inhibitors | 3% of 360,000 active; note: potency is the fitted concentration of half-maximal effect; nearly all actives have a fitted effect of over 60% in size
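First, TGR (20 nM dispensed) and NADPH were mixed with compound. Second, a 15 min room-temperature incubation followed. Third, further NADPH and then DTNB were added to start the reaction. Finally, TNB absorbance was monitored kinetically.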
HCMV antiviral: human cytomegalovirus inhibition | HFF cells, HCMV-luciferase reporter, 72 h; active compounds read low | AID 1259415 | 4.5% of 410,000 active | activity change, negative = inhibition, % at 57.5 µM; in the data active = activity change below about -60%; inconclusive = no clear call, values can overlap the other calls; inactive = above about -39%
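Two compound doses tested in HFFs infected with HCMV-luciferase, MOI 1 PFU/cell, 72 h at 37C. Lysate luminescence read with OneGlo; data normalized against buffer-only and 10uM Salinomycin inhibitor controls.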
Giardia growth: Giardia lamblia growth inhibition; AID 2785; 5% of 1,500 active; Potency, µM (titrated, usually from 57.5 µM), for inactives: at the highest dose activity change, negative = inhibition, usual class: inhibitors; shares compounds with Giardia FBPA inh-1; Giardia lamblia trophozoite growth inhibition;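 note: potency is the fitted concentration of half-maximal effect; trophozoites exposed to compound for 48 h at 37 °C; nearly all actives have a fitted effect of over 70% in size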
Mammal cell tox: mammalian cytotoxicity of Giardia aldolase inhibitor hits. shares compounds with Giardia FBPA inh-1. mammalian cell viability counter-screen, qHTS. Potency, µM (doses to about 57.5 µM), for the others: at the top dose viability change, negative = toxicity, most hits filed as inhibitors. 4% of 1,500 active. AID 2786;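 note: Chinese hamster ovary cells used as mammalian cytotoxicity surrogate; viability measured as cellular ATP by luminescence; potency is the fitted concentration of half-maximal effect; compound exposure lasted 48 h before reading; nearly all actives have a fitted effect of over 60% in size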
Giardia FBPA inh-2: confirmation of Giardia fructose-bisphosphate aldolase inhibitors | shares compounds with Giardia FBPA inh-1 | purified Giardia aldolase enzyme activity, qHTS | Potency, µM (titrated, usually from 57.5 µM), for inactives: at the highest dose activity change, negative = inhibition, actives largely listed as inhibitors | 5% of 1,500 active | AID 2787; note: potency is the fitted concentration of half-maximal effect; nearly all actives have a fitted effect of over 45% in size
Rabbit aldolase: blocks rabbit muscle aldolase in Giardia aldolase selectivity test | 4% of 1,500 active | Potency, µM (top dose mostly 57.5 µM), without a hit: top-dose activity, negative = inhibition, hits mostly inhibitors | Rabbit muscle FBPA enzyme inhibition, selectivity counter-screen | shares compounds with Giardia FBPA inh-1; note: potency is the fitted concentration of half-maximal effect; nearly all actives have a fitted effect of over 60% in size
Target sequence (P00883 whole entry, looked up): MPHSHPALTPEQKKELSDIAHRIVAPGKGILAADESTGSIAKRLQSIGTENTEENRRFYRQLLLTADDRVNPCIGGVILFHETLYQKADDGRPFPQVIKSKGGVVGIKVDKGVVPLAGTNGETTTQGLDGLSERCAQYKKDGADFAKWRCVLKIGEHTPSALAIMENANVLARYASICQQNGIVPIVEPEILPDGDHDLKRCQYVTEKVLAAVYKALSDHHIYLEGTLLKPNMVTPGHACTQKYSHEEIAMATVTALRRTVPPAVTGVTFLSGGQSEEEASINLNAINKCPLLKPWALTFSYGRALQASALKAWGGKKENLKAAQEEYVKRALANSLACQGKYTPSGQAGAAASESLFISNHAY
GAPDH counter: counter-screen for Giardia aldolase inhibitors: GAPDH coupling enzyme; Potency, µM (series often up to 57.5 µM), for inactives: at the highest dose activity change, negative = inhibition, actives largely listed as inhibitors; GAPDH coupling enzyme counterscreen, biochemical, qHTS; 6% of 1,500 active; shares compounds with Giardia FBPA inh-1; note: potency is the fitted concentration of half-maximal effect; nearly all actives have a fitted effect of over 55% in size
* marks the source's active call; other numbers are inactive results; ? = inconclusive; / = not tested or not shown; [ ] = remark or other dose. Sampled rows, rich in hits. Any-hit rate of the full collection: about 7.7%. Unless noted, calls come from the whole dose curve; as a rule, active = well fitted curve in the direction sought with a large enough effect; inconclusive = small, poorly fitted or top-dose-only effect, or another doubt; inactive = no such curve, though single readings can be large; an effect the other way counts as inactive or inconclusive. % is set by controls: 0 for no effect and ±100 for the full control effect.

SMILES	TbPYK inhibitor	Giardia FBPA inh-1	RE007 growth inh	FMDV antiviral	Sm TGR inh	HCMV antiviral	Giardia growth	Mammal cell tox	Giardia FBPA inh-2	Rabbit aldolase	GAPDH counter
Cc1csc2nc(COC(=O)c3cccc(NC(=O)c4cccc(Cl)c4)c3)cc(=O)n12	1%	/	/	-14%	-13%	-21	/	/	/	/	/
CC(C)n1cnc2c(=S)nc[nH]c21	-13%	3.2µM*	/	-14%	70%	-5	6%[38.3 µM]	-2%	-2%	-20%	?
Cc1cc(C)nc(N/N=C/c2ccc(Cl)cc2)n1	-4%	11µM*	-17%	22%	5%	-29	-23%	5%	3%	2%	-5%
CCCN1CCN(CC(=O)Nc2nncs2)CC1	-1%	4.5µM*	4%	-1%	5%	-6	9%	-8%	7%	9%	14%
Cc1cccc(NC(=O)CSc2n[nH]c(-c3ccncc3)n2)c1C	-10%	22µM*	-1%	5%	-10%	19	14%	-2%	6%	15%	17%
CCc1cccc(Nc2cnn(C34C[C@@H]5C[C@@H](CC(CC(=O)O)(C5)C3)C4)c(=O)c2Cl)c1	-1%	-2%	-10%	9%	10%	-5	/	/	/	/	/
CCOc1ccc(/C(CCC(=O)O)=N/NC(=S)NC(C)C)cc1	-12%	16µM*	10%	-7%	-3%	-11	-16%	18%	4%	15%	10%
CSC1=NS(=O)(=O)c2c(C)nn(C)c2S1	2.5µM*	16µM*	-6%	?	?	19	30%	9%	-3%	40µM*	?
CC(C)C[C@H](NC(=O)NCc1ccc(F)cc1)C(=O)O	1%	4%	19%	4%	4%	6	/	/	/	/	/
Cc1nc(-c2ccc(S(=O)(=O)NCc3ccc(OC(C)C)cc3)cc2)co1	4%	/	/	-21%	-9%	-19	/	/	/	/	/
COc1ccc(-c2noc(-c3cccnc3NCc3ccco3)n2)cc1	1%	/	/	0%	2%	98	/	/	/	/	/
Cc1ccc(CNC(=O)CN2c3cccc4cccc(c34)S2(=O)=O)cc1	0%	/	7%	-15%	-15%	-1	/	/	/	/	/
Cc1ccccc1Cn1c(SCc2ccc(C(=O)NCCc3ccccc3)cc2)nc2ccncc21	-7%	/	/	-11%	0%	-6	/	/	/	/	/
O=C1CCC[C@H]2[C@@H](Cc3ccccc3)[C@@H](NS(=O)(=O)c3cccs3)CC[C@]23CCCN13	/	/	/	/	/	0	/	/	/	/	/
CCn1c(SCC(=O)OCc2ccccc2)nnc1-c1ccco1	-28%	1%	-5%	13%	-12%	26	/	/	/	/	/
C[C@]12CC[C@@H]3c4cc(O)c(O)cc4CC[C@H]3[C@@H]1CC[C@@H]2O	?	16µM*	-15%[18.4 µM]	-4%	?	-14	7%	-15%	4µM*	?	-29%
CCOc1cc(C(=S)N2CCOCC2)ccc1OS(=O)(=O)c1ccc(OC)cc1	-15%	9%	19%	-17%	0%	-37	/	/	/	/	/
CCOC(=O)N1CCN(CC(=O)Nc2nnc(C(F)(F)F)s2)CC1	22%	5µM*	0%	-14%	-16%	-5	?	-6%	7%	6%	-10%
NC(=S)NNc1ccnc2cc(Cl)ccc12	-3%	16µM*	-1%	-15%	7%	-13	?	-4%	-4%	-3%	15%
C=CCN(c1ccccc1)S(=O)(=O)c1cccc(C(=O)NCc2ccncc2)c1	-1%	/	11%	-1%	0%	-30	/	/	/	/	/
COc1cccc(/C=C/C(=O)Nc2ccc(OC)nc2)c1	-2%	22µM*	-9%	6%	-13%	-66*	?	-8%	-19%	-1%	-9%
CCN(CC)S(=O)(=O)c1ccc(C(=O)Nc2nnc(COC)o2)cc1	0%	18µM*	3%	-17%	5%	-64*	9%	16%	6%	18%	19%
O=C(O)CNC(=O)CC1S/C(=N/N=C2\CSC(=O)N2)NC1=O (stereo not given)	-2%	5.6µM*	10%	2%	1%	19	13%[38.3 µM]	4%	-10%	8%	-8%
O=C(NC1CC(=O)N(c2ccc(F)cc2)C1)c1ccc(S(=O)(=O)N2CCCCC2)cc1 (stereo not given)	3%	/	/	-23%	3%	?	/	/	/	/	/
COc1ccc(-n2nnnc2C2CCN(S(=O)(=O)c3ccc(C(C)(C)C)cc3)CC2)cc1	-3%	/	/	-7%	0%	28	/	/	/	/	/
SMILES	TbPYK inhibitor	Giardia FBPA inh-1	RE007 growth inh	FMDV antiviral	Sm TGR inh	HCMV antiviral	Giardia growth	Mammal cell tox	Giardia FBPA inh-2	Rabbit aldolase	GAPDH counter
S=C(Nc1nc2c(s1)CCCC2)NC1CC1	-11%	14µM*	-10%	33%	2.5µM*	3	-13%	3%	3%	2%	2%
CC(C)N1CC2=C(OC(N)=C(C#N)C2c2cccnc2)/C(=C/c2cccnc2)C1 (stereo not given)	-2%	?	-6%	-6%	-20%	7	/	/	/	/	/
CO[C@H]1[C@H](NC(=O)c2cccc(F)c2)c2ccccc2C12CCN(Cc1ccco1)CC2	/	/	/	-6%	/	/	/	/	/	/	/
COc1cc(/C=C/C(=O)c2c(O)cc(C)oc2=O)cc(OC)c1O	-14%	16µM*	-12%	14µM*	100µM*	-68*	-3%[10.4 µM]	-12%	?	?	?
COC(=O)c1nc2nc(-c3cccs3)cc(C(F)(F)F)n2n1	0%	17%	1%	-6%	-1%	9	/	/	/	/	/
CCc1oc(C(=O)O)cc1COC	-3%	-2%	-5%	45%	-10%	54	/	/	/	/	/
CN1CCN(C(c2cccnc2)c2ccc3cccnc3c2O)CC1 (stereo not given)	137%	?	-12%	-17%	0.25µM*	/	-14%[38.3 µM]	-11%	?	-30%	-8%

Bioassay records from PubChem.
